Here are results for 40 compounds from PubChem BioAssay (NCATS).

Several values for one entry are separate records, joined by “and”; a condition that tells them apart may be missing. Equal entries are not always repeated. Records with an inconclusive call do not appear. Values without a mark were called inactive. Activity calls are given as the source filed them. Calls come from the whole dose curve; as a rule, active = well fitted inhibition curve with a large enough effect; inconclusive = small, poorly fitted or top-dose-only effect; inactive = flat fitted curve, though single readings scatter.
% is set by controls: 0 for no effect and ±100 for the full control effect; potency is the fitted concentration of half-maximal effect.

Ubiquitin carboxyl-terminal hydrolase 1 (Homo sapiens), sequence (O94782 whole entry, looked up): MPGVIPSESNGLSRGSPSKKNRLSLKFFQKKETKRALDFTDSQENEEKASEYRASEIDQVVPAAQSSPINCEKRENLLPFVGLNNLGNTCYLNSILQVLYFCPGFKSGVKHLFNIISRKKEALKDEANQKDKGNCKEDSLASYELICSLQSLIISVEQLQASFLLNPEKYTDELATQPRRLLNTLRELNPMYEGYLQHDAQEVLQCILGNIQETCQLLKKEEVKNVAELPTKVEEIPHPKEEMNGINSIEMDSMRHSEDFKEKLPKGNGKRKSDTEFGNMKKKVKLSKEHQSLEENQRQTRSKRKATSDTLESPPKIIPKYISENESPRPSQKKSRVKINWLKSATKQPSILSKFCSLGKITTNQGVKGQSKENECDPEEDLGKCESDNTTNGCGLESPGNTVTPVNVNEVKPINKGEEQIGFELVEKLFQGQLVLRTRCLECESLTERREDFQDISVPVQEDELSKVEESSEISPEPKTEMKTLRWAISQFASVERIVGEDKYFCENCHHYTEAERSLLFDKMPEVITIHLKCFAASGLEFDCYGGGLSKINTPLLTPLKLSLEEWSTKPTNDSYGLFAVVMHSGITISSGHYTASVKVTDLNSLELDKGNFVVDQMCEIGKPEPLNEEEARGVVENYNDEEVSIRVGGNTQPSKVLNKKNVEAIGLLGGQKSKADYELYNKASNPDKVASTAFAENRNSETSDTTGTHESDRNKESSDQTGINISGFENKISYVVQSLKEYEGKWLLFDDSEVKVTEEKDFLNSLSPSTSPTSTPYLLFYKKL

For the assay, the target named is Ubiquitin carboxyl-terminal hydrolase 1 (Homo sapiens) (UniProt O94782). The assay can be described thus: Inhibitors of USP1/UAF1: Pilot qHTS (AID 504865).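 For activity change, negative = inhibition: rhodamine fluorescence freed from ubiquitin-rhodamine substrate followed over time; top concentration of the series differs between compounds.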 Note: nearly all actives have a fitted effect of over 35% in size. The following applies: purified USP1/UAF1, Ub-rhodamine cleavage fluorescence; series mostly up to 114 µM; activity change, negative = inhibition: at the top concentration. An outline of the steps:
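1nM USP1/UAF1 + cpd, 15 min RT; start w/ Ub-Rho 150nM final; kinetic FL 480/540 nm, 6 reads q60 s. Buffer 50mM HEPES pH 7.8, 0.5mM EDTA, 1mM TCEP, 0.01% Tween-20, 0.1 mg/ml BSA.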
On the technique in general: qHTS replaces the single test concentration by a dilution series.
With `Cc1ccnc(NS(=O)(=O)c2ccc(N)cc2)n1`, the “activity change, negative = inhibition” value is -12.9% [at 54.9 µM].
With `NCCc1ccn[nH]1`, the “activity change, negative = inhibition” value is -6.93% [at 54.9 µM].
With `OC(CCN1CCCCC1)(c1ccccc1)c1ccccc1`, the “activity change, negative = inhibition” value was -1.85%.
Same read-out and setting: in the case of `O=C1OCCN1/N=C/c1ccc([N+](=O)[O-])o1` it was -3%; in that of `CCN(CC)CCOC(=O)C(c1ccccc1)C1CCCCC1` (stereo not given), -10.1%.
Take `CC(C)N=C(N)/N=C(\N)Nc1ccc(Cl)cc1`: the “activity change, negative = inhibition” value is 1.38% [at 54.9 µM].
On to `CC(O)(P(=O)(O)O)P(=O)(O)O`, for which the Potency result is “inactive”.
Turning to `Cc1c(F)c(N2CCNC(C)C2)cc2c1c(=O)c(C(=O)O)cn2C1CC1` (stereo not given), the “activity change, negative = inhibition” value is -7.99%.
For `CC(=O)Oc1ccc(C(=C2CCCCC2)c2ccc(OC(C)=O)cc2)cc1`, the “activity change, negative = inhibition” value is -10.2%.
`CCOc1ccc2nc3cc(N)ccc3c(N)c2c1`: the Potency was 50.1 µM (active).
`Nc1ccc(/C=C/c2ccc(N)cc2S(=O)(=O)O)c(S(=O)(=O)O)c1`: the “activity change, negative = inhibition” value is -3.84%.
For the compound `Oc1c(Cl)cc(Cl)cc1Sc1cc(Cl)cc(Cl)c1O`, the Potency is 35.5 µM (active) and 20 µM (active).
With `COc1c2occc2c(OC)c2c(=O)cc(C)oc12`, the Potency was 39.8 µM (active).
As to `CC(=O)N/N=C/c1ccc([N+](=O)[O-])o1`, the “activity change, negative = inhibition” value is -14.4%.
Turning to `COCc1c(C(C)C)nc(C(C)C)c(/C=C/[C@@H](O)C[C@@H](O)CC(=O)O)c1-c1ccc(F)cc1`, the “activity change, negative = inhibition” value was -9.29%.
As for `C[C@]12CCC(=O)C=C1CC[C@H]1[C@@H]3CC[C@](O)(C(=O)CO)[C@@]3(C)C[C@H](O)[C@@]12F`, the “activity change, negative = inhibition” value was -6.91%.
On to `COc1cc(C(=S)N2CCOCC2)cc(OC)c1OC`, for which the “activity change, negative = inhibition” value is -4.5%.
Take `O=C1[C@H]2CCCC[C@H]2C(=O)N1CCCCN1CCN(c2nsc3ccccc23)CC1`: the “activity change, negative = inhibition” value was -12.2%.
The same measure, in the same setting: to `CN(C)CCOc1ccccc1Cc1ccccc1` belongs -10.9%; to `CN1CCC[C@@H]1c1cccnc1`, -0.742%.
`CCCCC(CC)CN=C(N)NC(N)=NCCCCCCN=C(N)NC(N)=NCC(CC)CCCC` (stereo not given): the Potency is 22.4 µM (active).
Consider `COc1cc2c(cc1OC)C(=O)C(CC1CCN(Cc3ccccc3)CC1)C2` (stereo not given), for which the “activity change, negative = inhibition” value was -4.73%.
On to `CCCCCCc1ccc(O)cc1O`, for which the Potency is 44.7 µM (active).
In the case of `CCC(C(=O)OCCN(CC)CC)c1ccccc1` (stereo not given), the “activity change, negative = inhibition” value is 3.25%.
Take `CN=C(NC#N)NCCSCc1csc(N=C(N)N)n1`: the Potency entry was “inactive”.
For `Oc1c(I)cc(Cl)c2cccnc12`, the Potency result is “inactive”.
As for `CCOc1ccc(NC(=O)CC(C)O)cc1` (stereo not given), the “activity change, negative = inhibition” value is 6.58%.
As to `COc1cccc2c1C(=O)c1c(O)c3c(c(O)c1C2=O)C[C@@](O)(C(C)=O)C[C@@H]3O[C@H]1C[C@H](N)[C@H](O)[C@H](C)O1`, the Potency is 44.7 µM (active) and 39.8 µM (active).
Consider `O=C(Nc1ccc(Cl)c(Cl)c1)C1CC1`, for which the “activity change, negative = inhibition” value was -9.07%.
On to `COC(=O)[C@@H]1CC2=CC(=O)CC[C@]2(C)[C@@]23O[C@@H]2C[C@@]2(C)[C@@H](CC[C@@]24CCC(=O)O4)[C@H]13`, for which the “activity change, negative = inhibition” value is 2.18%.
On to `C[C@H]1C[C@H]2[C@@H]3CCC4=CC(=O)C=C[C@]4(C)[C@@]3(Cl)[C@@H](O)C[C@]2(C)[C@@]1(O)C(=O)CO`, for which the “activity change, negative = inhibition” value is -2.16%.
On to `CC(=O)Oc1ccc(C(c2ccc(OC(C)=O)cc2)c2ccccn2)cc1`, for which the Potency result is “inactive”.
`CCN(CC)C(=O)/C(C#N)=C/c1cc(O)c(O)c([N+](=O)[O-])c1`: the “activity change, negative = inhibition” value is -1.91%.
As for `CCN1CCC[C@H]1CNC(=O)c1c(OC)ccc(Br)c1OC`, the Potency entry was “inactive”.
On to `CC(=O)Nc1c(I)cc(I)c(C(=O)O)c1I`, for which the “activity change, negative = inhibition” value was -10.8%.
Turning to `COc1c(C)c2c(c(O)c1C/C=C(\C)CCC(=O)O)C(=O)OC2`, the “activity change, negative = inhibition” value is 2.42% [at 54.9 µM].
Take `Cc1c(C(C)C)c(=O)n(-c2ccccc2)n1C`: the “activity change, negative = inhibition” value was -5.26%.
On to `Cc1cc(O)c(C(C)C)cc1Cl`, for which the “activity change, negative = inhibition” value is -5.49%.
On to `CCCC(=O)Nc1ccc(OCC(O)CNC(C)C)c(C(C)=O)c1` (stereo not given), for which the “activity change, negative = inhibition” value is -10.3%.
Take `O=c1c(-c2ccccc2)c1-c1ccccc1`: the “activity change, negative = inhibition” value is -4.29%.
